Measurements: the supplement of paper PMC10037445
Whole data set: some 2,900 compounds, median “NF-kB SEAP reporter activity, fold change vs agonist alone” near 0.99, cut for the highest 2% near 2.6. The sample as a whole holds a higher share of the highest values than the screen did.

Columns and labels:
[1] = tested on: RAW-Dual; experiment: NF-kB SEAP reporter activity, fold change vs agonist alone; higher = enhanced NF-kB activity
Method in brief: (§1)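 RAW-Dual macrophages were seeded in DMEM at 50,000 cells/well in 384-well plates, given 50 nL of library stock by pin tool, and given a PRR agonist 1 h later. Plates were held at 37 °C, 5% CO2 for 20 hours, after which supernatant was read for IRF by QuantiLuc luminescence and for NF-κB by QuantiBlue absorbance at 620 nm. Reporter activity is expressed as fold change over wells that received agonist alone. A well was called cytotoxic when IncuCyte confluency fell below 70% of agonist controls in both mask sets.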

[2] = tested on: RAW-Dual; experiment: NF-kB SEAP reporter activity, fold change vs agonist alone; cytotoxicity flag (confluency mask): not cytotoxic; higher = enhanced NF-kB activity
Method in brief: as §1

[3] = tested on: RAW-Dual; experiment: NF-kB SEAP reporter activity, fold change vs agonist alone; cytotoxicity flag (confluency mask): cytotoxic (confluency <70% of control); higher = enhanced NF-kB activity
Method in brief: as §1

[4] = library stock concentration (final ~1000-fold dilution): 10 mM, cytotoxicity flag (confluency mask): not cytotoxic, agonist: Imiquimod (TLR7) […]
[5] = library stock concentration (final ~1000-fold dilution): 10 mM, cytotoxicity flag (confluency mask): not cytotoxic, agonist: MPLA (TLR4) […]
[6] = agonist: ODN 1826 (TLR9) 0.5 ug/mL
[7] = agonist: Pam2CSK4 (TLR2/6) 0.1 ug/mL
[8] = agonist: Pam3CSK4 (TLR2/1) 0.1 ug/mL
[9] = library stock concentration (final ~1000-fold dilution): 10 mM, cytotoxicity flag (confluency mask): cytotoxic (confluency <70% of control), agonist: Imiquimod (TLR7) […]
[10] = library stock concentration (final ~1000-fold dilution): 10 mM, cytotoxicity flag (confluency mask): cytotoxic (confluency <70% of control), agonist: MPLA (TLR4) […]

CC1OC(OC2C(Oc3cc(O)c(C(=O)CCc4ccc(O)cc4)c(O)c3)OC(CO)C(O)C2O)C(O)C(O)C1O (centres undefined)
NF-kB SEAP reporter activity [1, 4]: 0.957 | NF-kB SEAP reporter activity [1, 5]: 1.03

CC1OC(OC2C(Oc3cc(O)c(C(=O)CCc4ccc(O)cc4)c(O)c3)OC(CO)C(O)C2O)C(O)C(O)C1O (centres undefined) (library stock concentration (final ~1000-fold dilution): 10 mM)
NF-kB SEAP reporter activity ([2]; agonist: LPS (TLR4) 0.1 ug/mL): 0.867 | NF-kB SEAP reporter activity [2, 6]: 0.991 | NF-kB SEAP reporter activity [2, 7]: 0.784 | NF-kB SEAP reporter activity [2, 8]: 1.06

O=c1c(-c2ccc(O)cc2)coc2cc(OC3OC(CO)C(O)C(O)C3O)ccc12 (centres undefined)
NF-kB SEAP reporter activity [1, 4]: 1.08 | NF-kB SEAP reporter activity [1, 5]: 1.08

O=c1c(-c2ccc(O)cc2)coc2cc(OC3OC(CO)C(O)C(O)C3O)ccc12 (centres undefined) (library stock concentration (final ~1000-fold dilution): 10 mM)
NF-kB SEAP reporter activity ([2]; agonist: LPS (TLR4) 0.1 ug/mL): 1.62 | NF-kB SEAP reporter activity [2, 6]: 1.17 | NF-kB SEAP reporter activity [2, 7]: 1.25 | NF-kB SEAP reporter activity [2, 8]: 1.38

CN(CC(=O)N(Cc1ccc(C2CCCCC2)cc1)c1ccc(C(=O)NO)cc1)S(=O)(=O)c1c(F)c(F)c(F)c(F)c1F
NF-kB SEAP reporter activity [1, 4]: 1.3 | NF-kB SEAP reporter activity [1, 5]: 1.02

CN(CC(=O)N(Cc1ccc(C2CCCCC2)cc1)c1ccc(C(=O)NO)cc1)S(=O)(=O)c1c(F)c(F)c(F)c(F)c1F (library stock concentration (final ~1000-fold dilution): 10 mM)
NF-kB SEAP reporter activity ([2]; agonist: LPS (TLR4) 0.1 ug/mL): 0.324 | NF-kB SEAP reporter activity [2, 6]: 1.53 | NF-kB SEAP reporter activity [2, 7]: 0.374 | NF-kB SEAP reporter activity [2, 8]: 0.284

CS(=O)(=O)c1ccc(C(=O)Nc2ccc(Cl)c(-c3ccccn3)c2)c(Cl)c1 (library stock concentration (final ~1000-fold dilution): 10 mM)
NF-kB SEAP reporter activity ([2]; agonist: LPS (TLR4) 0.1 ug/mL): 1.19 | NF-kB SEAP reporter activity [2, 6]: 1.4 | NF-kB SEAP reporter activity [2, 7]: 0.898 | NF-kB SEAP reporter activity [2, 8]: 1.01

CS(=O)(=O)O.Cc1ccc(NC(=O)c2ccc(CN3CCN(C)CC3)cc2)cc1Nc1nccc(-c2cccnc2)n1
NF-kB SEAP reporter activity [1, 9]: 1.24 | NF-kB SEAP reporter activity [1, 10]: 1.46

CS(=O)(=O)c1ccc(-c2cnc(N)c(C(=O)Nc3ccccc3)n2)cc1 (library stock concentration (final ~1000-fold dilution): 10 mM)
NF-kB SEAP reporter activity ([2]; agonist: LPS (TLR4) 0.1 ug/mL): 4.61 | NF-kB SEAP reporter activity [2, 6]: 0.67 | NF-kB SEAP reporter activity [2, 7]: 1.02 | NF-kB SEAP reporter activity [2, 8]: 1.48

CNCc1ccc(-c2cc(-c3nc(-c4ccc(S(=O)(=O)C(C)C)cc4)cnc3N)on2)cc1 (library stock concentration (final ~1000-fold dilution): 10 mM)
NF-kB SEAP reporter activity ([2]; agonist: LPS (TLR4) 0.1 ug/mL): 1.06 | NF-kB SEAP reporter activity [2, 6]: 0.943 | NF-kB SEAP reporter activity [2, 7]: 0.871 | NF-kB SEAP reporter activity [2, 8]: 1.05

CS(=O)(=O)O.Cc1ccc(NC(=O)c2ccc(CN3CCN(C)CC3)cc2)cc1Nc1nccc(-c2cccnc2)n1 (library stock concentration (final ~1000-fold dilution): 10 mM)
NF-kB SEAP reporter activity ([3]; agonist: LPS (TLR4) 0.1 ug/mL): 1.29 | NF-kB SEAP reporter activity [3, 6]: 0.201 | NF-kB SEAP reporter activity [3, 7]: 1.13 | NF-kB SEAP reporter activity [3, 8]: 1.25

CC(C)(C)c1ccc(S(=O)(=O)NCc2ccc(C(=O)Nc3cccnc3)cc2)cc1
NF-kB SEAP reporter activity [1, 4]: 0.865 | NF-kB SEAP reporter activity [1, 5]: 0.908

CN1CCN(S(=O)(=O)c2ccc(-c3cnc(N)c(C(=O)Nc4cccnc4)n3)cc2)CC1 (library stock concentration (final ~1000-fold dilution): 10 mM)
NF-kB SEAP reporter activity ([2]; agonist: LPS (TLR4) 0.1 ug/mL): 4.28 | NF-kB SEAP reporter activity [2, 6]: 2.61 | NF-kB SEAP reporter activity [2, 7]: 1.11 | NF-kB SEAP reporter activity [2, 8]: 2.07

CS(=O)(=O)c1ccc(C(=O)Nc2ccc(Cl)c(-c3ccccn3)c2)c(Cl)c1
NF-kB SEAP reporter activity [1, 4]: 1.07 | NF-kB SEAP reporter activity [1, 5]: 0.945

CC(C)(C)c1ccc(S(=O)(=O)NCc2ccc(C(=O)Nc3cccnc3)cc2)cc1 (library stock concentration (final ~1000-fold dilution): 10 mM)
NF-kB SEAP reporter activity ([2]; agonist: LPS (TLR4) 0.1 ug/mL): 0.67 | NF-kB SEAP reporter activity [2, 6]: 1.1 | NF-kB SEAP reporter activity [2, 7]: 0.834 | NF-kB SEAP reporter activity [2, 8]: 0.706

CS(=O)(=O)c1ccc(-c2cnc(N)c(C(=O)Nc3ccccc3)n2)cc1
NF-kB SEAP reporter activity [1, 4]: 1.45 | NF-kB SEAP reporter activity [1, 5]: 2.21

CN1CCN(S(=O)(=O)c2ccc(-c3cnc(N)c(C(=O)Nc4cccnc4)n3)cc2)CC1
NF-kB SEAP reporter activity [1, 4]: 1.5 | NF-kB SEAP reporter activity [1, 5]: 2.5

CNCc1ccc(-c2cc(-c3nc(-c4ccc(S(=O)(=O)C(C)C)cc4)cnc3N)on2)cc1
NF-kB SEAP reporter activity [1, 4]: 0.858 | NF-kB SEAP reporter activity [1, 5]: 0.98

CC/C=C\C/C=C\C/C=C\C/C=C\C/C=C\C/C=C\CCC(=O)NCCNC(=O)c1ccccc1O
NF-kB SEAP reporter activity [1, 9]: 0.248 | NF-kB SEAP reporter activity [1, 10]: 1.54

CC/C=C\C/C=C\C/C=C\C/C=C\C/C=C\C/C=C\CCC(=O)NCCNC(=O)c1ccccc1O (library stock concentration (final ~1000-fold dilution): 10 mM)
NF-kB SEAP reporter activity ([3]; agonist: LPS (TLR4) 0.1 ug/mL): 0.318 | NF-kB SEAP reporter activity [3, 6]: 0.298 | NF-kB SEAP reporter activity [3, 7]: 0.133 | NF-kB SEAP reporter activity [3, 8]: 0.184

C=CC(=O)N1CC(N2CCN(C(=O)CNc3cc(C4(C)CC4)c(Cl)cc3O)CC2)C1
NF-kB SEAP reporter activity [1, 4]: 0.915 | NF-kB SEAP reporter activity [1, 5]: 0.645

C=CC(=O)N1CC(N2CCN(C(=O)CNc3cc(C4(C)CC4)c(Cl)cc3O)CC2)C1 (library stock concentration (final ~1000-fold dilution): 10 mM)
NF-kB SEAP reporter activity ([2]; agonist: LPS (TLR4) 0.1 ug/mL): 0.418 | NF-kB SEAP reporter activity [2, 6]: 0.542 | NF-kB SEAP reporter activity [2, 7]: 0.537 | NF-kB SEAP reporter activity [2, 8]: 0.448

Cl.N=C(N)NC(=O)c1nc(Cl)c(N)nc1N.O.O (library stock concentration (final ~1000-fold dilution): 10 mM water)
NF-kB SEAP reporter activity ([2]; agonist: LPS (TLR4) 0.1 ug/mL): 1.07 | NF-kB SEAP reporter activity [2, 6]: 1.09 | NF-kB SEAP reporter activity [2, 7]: 0.993 | NF-kB SEAP reporter activity [2, 8]: 0.984

Cl.N=C(N)NC(=O)c1nc(Cl)c(N)nc1N.O.O
NF-kB SEAP reporter activity ([1]; library stock concentration (final ~1000-fold dilution): 10 mM water, cytotoxicity flag (confluency mask): not cytotoxic, agonist: Imiquimod (TLR7) […]): 0.827 | NF-kB SEAP reporter activity ([1]; library stock concentration (final ~1000-fold dilution): 10 mM water, cytotoxicity flag (confluency mask): not cytotoxic, agonist: MPLA (TLR4) […]): 1.01

Cn1nc(C(C)(C)C)cc1C(=O)NC(Cc1cccc(Cl)c1)C(=O)NCC#N (centres undefined)
NF-kB SEAP reporter activity [1, 4]: 0.765 | NF-kB SEAP reporter activity [1, 5]: 1.05
